Hits are enriched below; roughly 2.5% of the tested compounds scored in any of these assays.
SKN-1 block: suppressors of acrylamide-induced Pgst-4::GFP reporter in worms, primary screen, SKN-1 inhibitor project, whole organism, uHTS, GFP/RFP fluorescence ratio, strain VP596; C. elegans VP596 Pgst-4::GFP/RFP ratio, 24 h; 360,000 tested, 0.49% active; inhibition, % at 21.8 µM;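 active = interference check ratio from 0.5 to 1.5 plus GFP to RFP signal ratio inhibition reaching or exceeding a fixed threshold, cut at about 30% in these data, passing the limit was not always enough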
H9c2 protect: cardioprotection against H2O2-induced cell death, primary screen, uHTS, H9c2 cells, ATPLite luminescence | AID 588492, 2011 | 360,000 tested, 0.63% active | H9c2 cardiomyocytes, H2O2 injury protection, 2 h | protection from H2O2 cell death, % at 20 µM;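 active = compounds giving at least 50% protection of heart cells from peroxide-induced death in the single-dose screen, raw or plate-pattern-corrected value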;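 also: 0% = DMSO wells with peroxide and 100% = DMSO wells without peroxide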
H9c2 TAG inh: inhibitors of triacylglycerol accumulation, primary screen, cell-based, uHTS, fluorescence, H9c2. AID 651582, 2012. 230,000 tested, 0.66% active. inhibition, % at 12.5 µM. H9c2 cells, Nile Red lipid (TAG) fluorescence; cells loaded with 200 µM oleic acid;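 active = pattern-corrected inhibition of lipid staining of at least 50% with the nuclear-stain viability signal not falling by more than 50%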;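 also: 0% = DMSO wells and 100% = triacsin C control wells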
CRFBP-R2 block: antagonists of CRF-BP/CRF-R2 complex, primary screen, cell-based, HEK293, calcium dye fluorescence, uHTS; CRF-induced calcium fluorescence; inhibition, % at 11.8 µM; 350,000 tested, 0.59% active; AID 588475, 2011;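 active = inhibition of the ligand-induced calcium signal above about 50% at the single tested concentration, limit read from the data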
hiPSC survival: enhancers of single-cell hiPSC survival, primary screen, ATPlite luminescence | 100% = ROCK inhibitor wells, 0% = DMSO | survival enhancement, % at 20 µM | 360,000 tested, 0.044% active; in the data active = survival enhancement above about 18%;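 also: cells exposed to compounds for 16 hours before the ATP read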
CRFBP-R2 agonist: agonists of CRF-BP/CRF-R2 complex, primary screen, cell-based, HEK293, calcium dye fluorescence, uHTS | calcium dye fluorescence (FLIPR); percent of saturating CRF peptide response | 350,000 tested, 0.46% active | activation, % at 13.2 µM | AID 588473, 2011;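 active = activation of at least 50%, plus an integration ratio under a set limit after plate pattern correction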;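 also: plate controls were neutral control wells without compound for no effect and CRF at EC100 for full effect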
TAG conf: triacylglycerol accumulation inhibitors, retest, confirmation, cell-based, single concentration, Nile Red fluorescence, H9c2; AID 651629, 2012; 990 tested, 71% active; inhibition, % at 12.5 µM; H9c2 lipid accumulation; cells loaded with 200 µM oleic acid; shares compounds with H9c2 TAG inh;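 active = mean inhibition across replicates of 40% or more; inactive = mean inhibition below 40%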;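 also: plate controls were DMSO only wells for no effect and Triacsin C treated wells for full effect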
* = called active by the depositor; · = no result shown; ! = not active in a repeat.

SMILES	SKN-1 block	H9c2 protect	H9c2 TAG inh	CRFBP-R2 block	hiPSC survival	CRFBP-R2 agonist	TAG conf
CSCCC(C(=O)NCc1ccccc1)n1c(-c2ccc3c(c2)CCO3)nc2ccccc21 (stereo not drawn)	10	·	·	·	·	·	·
Oc1ccccc1/C=N/Nc1nccnc1Cl	6	17	-22	12	-4	-1	·
CCOc1ccc(C(=O)NCC(c2cccs2)N(C)C)cc1 (stereo not drawn)	1	3	-3	-8	2	2	·
Cn1c(-c2ccccc2)cnc1SCC(=O)N1CCCc2ccccc21	-3	-4	·	-5	-2	-1	·
CC(C)(C)c1ccc(C(=O)NNc2cc(N3CCCCC3)nc(N3CCCCC3)n2)cc1	7	-24	60*	9	-2	0	36
Cc1ccc(CN2C(=O)CCC2(C)c2nnnn2-c2ccc3c(c2)OCCO3)cc1 (stereo not drawn)	-1	·	·	·	0	·	·
Cc1ccc(CNC(=O)c2ccc(N3CCC4(CC3)CC(c3ccccc3)=NO4)c(NC(=O)c3ccc(Cl)c([N+](=O)[O-])c3)c2)cc1	-2	0	51*	1	-5	2	37
Cc1ccc(NC(=O)c2sc(N)nc2C)cc1	-6	0	·	7	0	-4	·
C/C(=N\NC(=O)c1ccc(-c2ccccc2)cc1)C1C(=O)c2ccccc2C1=O	-4	-25	2	41	2	15	·
Cc1c(C(=O)N(C)Cc2ccc(F)cc2)sc(=O)n1Cc1ccc(Cl)c(Cl)c1	-4	-3	-17	·	1	·	·
CC(=O)O[C@H]1C[C@@]2(C)[C@@H](C[C@@H](O)[C@H]3[C@@]4(C)CC[C@@H](O)[C@@H](C)[C@@H]4CC[C@@]32C)/C1=C(\CCC=C(C)C)C(=O)O	-11	3	61*!	16	-1	3	56*
CC1(C)CC(=O)C2=C(C1)N(Cc1ccco1)C(=O)C2(O)C(F)(F)F (stereo not drawn)	7	10	1	94*	2	-1	·
COc1ccc(Nc2cccc3ccccc23)cc1	19	-26	65*	7	-3	-1	13
COc1ccc(CCN(C)C/C=C/c2ccccc2[N+](=O)[O-])cc1OC	-10	-2	·	-4	0	-1	·
CCOC(=O)c1c(CN2CCNCC2)nc2ccc(Cl)cc2c1-c1ccccc1	-4	-19	70*	-10	-4	2	78*
CCN(CC)CCCNC(=O)c1cc(Cl)c(NC(=O)C2=C(C)OCCS2)cc1OC	21	3	·	-11	-1	4	·
COc1ccc(NS(=O)(=O)c2cc(NC(=O)COc3ccc(OC)cc3)ccc2N2CCOCC2)cc1	-11	-1	-29	-6	0	2	·
CCCC(=O)NC(c1ccc(Cl)cc1)c1ccc2cccnc2c1O (stereo not drawn)	12	43	63	9	0	0	·
Cc1cc(C)cc(-n2c3ccc(NC(=O)Cc4cccc5ccccc45)cc3c(=O)n2C)c1	10	-9	51*	·	-3	·	50*
Cc1cc(CC(=O)O)c2oc(-c3ccoc3)cc(=O)c2c1	·	·	·	-8	·	2	·
CCN1CCN(Cc2ccc(NC(=O)c3cc(NC(=O)C(=O)c4c[nH]c5ccccc45)cc(OC)c3)cc2C(F)(F)F)CC1	8	-26	104*	-12	-4	2	94*
COc1cc(CNC(=O)Nc2nc(C(N)Cc3ccc(C(F)(F)F)cc3)cs2)cc(OC)c1OC (stereo not drawn)	0	-2	76*	·	-4	·	88*
COC(=O)[C@]12CCCCC=C1N(CCc1ccc(OC)c(OC)c1)C(=O)[C@H](CC(=O)NCc1ccccc1)C2	-4	·	·	·	·	·	·
CN(C)CCCN1c2ccccc2Sc2ccc3ccccc3c21	-3	-9	50*	-16	-1	6	60*
Cc1ncc([N+](=O)[O-])n1S(=O)(=O)c1ccc2c(c1)OCCO2	-4	-2	8	0	0	0	·
SMILES	SKN-1 block	H9c2 protect	H9c2 TAG inh	CRFBP-R2 block	hiPSC survival	CRFBP-R2 agonist	TAG conf
CC1(C)Cc2nc3sc4c(SCC(=O)NCc5ccco5)ncnc4c3cc2CO1	32	1	54*	-1	-5	-1	47*
O=C1c2ccccc2C(=O)c2c1ccc(C(=O)N1CCCCC1)c2NCCO	40*	-16	83*	15	-3	-2	83*
COc1cc2ccccc2cc1C(=O)N/N=C/c1cccs1	17	2	55*	11	-2	-2	64*
COC(=O)[C@@]1(Cc2ccccc2)[C@H]2C(=O)N(Cc3ccccc3)C(=O)[C@H]2[C@H]2CN=C(SCc3ccc(Cl)cc3)N21	-2	-4	51*	-18	0	0	71*
COc1cccc2sc(Nc3nc(-c4cc5ccccc5oc4=O)cs3)nc12	1	0	58*	-6	0	1	87*
COc1cc(OC)cc(-c2noc([C@H]3C[C@H](O)[C@@H](CO)O3)n2)c1	4	-2	7	·	5	·	·
COC(=O)C=C1CCC2C3CCC4=CC(=O)C(Br)CC4(C)C3C(=O)CC12C (stereo not drawn)	2	1	63*	-8	-5	0	85*
CCCCN(C)c1c(C)nc2ccc(C(=O)Nc3ccc(OC)c(OC)c3)cn12	8	6	16	·	1	·	·
Cc1ccc(NC(=O)c2nc[nH]c2C(=O)NCCCCCCNC(=O)c2[nH]cnc2C(=O)Nc2ccc(C)cc2)cc1	0	81*	109*	-3	-1	0	95*
COc1ccccc1N(CC(O)CN1CCC(C)CC1)S(=O)(=O)c1ccccc1 (stereo not drawn)	20	5	·	8	0	-1	·
Cc1cccc(NC(=S)N=Nc2c(O)[nH]c3ccccc23)c1	-2	36	15	20	1	-2	·
C=CCN1C(=O)/C(=C2/Sc3ccccc3N2C)SC1=Nc1ccccc1C	-5	6	61*	-10	1	3	39

High-throughput results (PubChem)
